# Source: PubChem BioAssay (Tox21)
# Results filed as inconclusive are left out. A number with no mark means an inactive call. Activity calls are given as the source filed them. The call rests on the fitted dose curve; in most records, active means well fitted activation curve with a large enough effect in the repeat runs; inconclusive means weak or mixed curves; inactive means no such curve, though single readings can be large or run the other way.
# Molecular target: Nuclear receptor subfamily 1 group I member 2 (Homo sapiens) (UniProt O75469)
# Assay: Human pregnane X receptor (PXR) small molecule agonists, qHTS assay (AID 1346982); further: nearly all actives have a fitted effect of over 35% in size
# Conditions: PXR-Luc HepG2, CYP3A4 luciferase reporter, 24 h; series mostly up to 92.4 µM; activation: at the top concentration
# Outline: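 After plating in 5% charcoal-stripped FBS and a 5 hr rest, PXR-Luc HepG2 cells received compounds in DMSO. Following 24 hr at 37 C, ONE-Glo was added and light output read.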
# On the % scale 0 is the no-effect control and ±100 the full control effect; potency means the concentration at half of the fitted maximal effect.
# Nuclear receptor subfamily 1 group I member 2 (Homo sapiens), sequence (O75469 whole entry, looked up): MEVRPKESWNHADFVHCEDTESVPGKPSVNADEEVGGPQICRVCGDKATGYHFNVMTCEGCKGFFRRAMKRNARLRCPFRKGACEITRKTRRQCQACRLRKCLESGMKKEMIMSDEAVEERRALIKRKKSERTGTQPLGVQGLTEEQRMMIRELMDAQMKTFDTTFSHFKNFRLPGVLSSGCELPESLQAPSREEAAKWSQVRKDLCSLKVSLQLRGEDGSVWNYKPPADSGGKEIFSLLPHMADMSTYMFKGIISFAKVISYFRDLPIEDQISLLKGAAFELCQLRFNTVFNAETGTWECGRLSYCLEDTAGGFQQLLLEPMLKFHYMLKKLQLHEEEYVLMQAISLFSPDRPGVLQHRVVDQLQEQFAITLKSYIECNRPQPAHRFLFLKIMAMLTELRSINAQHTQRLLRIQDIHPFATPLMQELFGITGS
Compound,Potency,activation
O=C(CC(=O)c1ccccc1)c1ccccc1,65.7 µM (active),
CCCCOC(=O)c1ccccc1C(=O)OCC(CC)CCCC (centres undefined),,21.7%
O=C(c1ccccc1)c1ccc2n1CCC2C(=O)O (centres undefined),,13.6% [at 42.5 µM]
CCN(CC)C(C)CN1c2ccccc2Sc2ccccc21 (centres undefined),,4.12% [at 42.5 µM]
O=C(Nc1ccccc1)OCC(CN1CCCCC1)OC(=O)Nc1ccccc1 (centres undefined),2.37 µM (active),
CC(O)C1CCCCC1 (centres undefined),,6.05%
CCCCCCOC(=O)CCC,,0.234%
COCCO,,1.17%
CC(C)(C)c1ccc(S)cc1,,8.67%
CCOc1ccc2[nH]cc(C(=O)NCc3ccccc3)c(=O)c2n1,19.3 µM (active),
O=c1[nH]cnc2ccccc12,0.398 µM (active),
CCC(C)N(C)C(=O)c1cc2ccccc2c(-c2ccccc2Cl)n1 (centres undefined),0.498 µM (active),
S=C(S)NCCNC(=S)S,,16.8%
CC(=O)N(O)CCCCCNC(=O)CCC(=O)N(O)CCCCCNC(=O)CCC(=O)N(O)CCCCCN,,1.47% [at 42.5 µM]
O=S1(=O)c2cccc3cccc(c23)N1CCCN1CCN(c2ccc(F)cc2)CC1,4.73 µM (active),
C=CCCCCCC,,21.4%
O=C1CCCCCO1,,5.88%
CN(C)CC[C@@H](c1ccc(Br)cc1)c1ccccn1,,18.5% [at 42.5 µM]
O=C(c1ccc(O)cc1)c1ccc(O)cc1,54.5 µM (active),
O=C(NS(=O)(=O)/C=C/c1cccs1)c1ccc(F)cc1Br,30.6 µM (active),
O=C(O)C1CCC(C(=O)O)CC1 (centres undefined),,-11.8%
CC(=O)OC/C=C/c1ccccc1,,9.74%
c1ccc(-c2nc[nH]c2-c2ccccc2)cc1,,19.2% [at 42.5 µM]
CC(=O)OCCc1ccccc1,,0.325%
